From the supplement of paper PMC8285479
Where a name gives a salt, the structure may show the parent alone. ± gives the standard deviation of the averaged measurements. Whole data set: some 1,900 compounds, median “normalised cell viability (NPI; 0 = phenylarsine oxide control, 1 = DMSO control)” near 1, cut for the lowest 2% near 0.039. Only a selection was taken, and the lowest values are over-represented in it overall.

Tested on: NCI-H1944
Experiment: normalised cell viability (NPI; 0 = phenylarsine oxide control, 1 = DMSO control) (fraction of DMSO control); NCI-H1944 is a non-small cell lung cancer line; higher = more viable cells (less compound toxicity)
Details: 6 days
[1] = glucocorticoid arm: hydrocortisone 2.75 uM co-treatment, compound 1 µM
[2] = glucocorticoid arm: hydrocortisone 2.75 uM co-treatment, compound 5 µM
[3] = glucocorticoid arm: hydrocortisone 2.75 uM pre-treated 2 days and continued, compound 1 µM
[4] = glucocorticoid arm: hydrocortisone 2.75 uM pre-treated 2 days and continued, compound 5 µM
[5] = glucocorticoid arm: vehicle, compound 1 µM
[6] = glucocorticoid arm: vehicle, compound 5 µM
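Further: CTB read-out in 384-well plates, triplicate wells, NPI normalised per plate against 1 µM phenylarsine oxide (0) and 0.1% DMSO (1) controls.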

| Compound | normalised cell viability [1] | normalised cell viability [2] | normalised cell viability [3] | normalised cell viability [4] | normalised cell viability [5] | normalised cell viability [6] |
| --- | --- | --- | --- | --- | --- | --- |
| O=C(O)C1CCNCC1 [Isonipecotic acid] | 1.003 ± 0.0058 | 1.02 ± 0.017 | 1.01 ± 0.018 | 1.04 ± 0.07 | 0.9937 ± 0.0015 | 1.001 ± 0.0078 |
| Cc1ccccc1/C=C/C1=NCCN1 [Metrazoline oxalate] | 0.9993 ± 0.0011 | 1.002 ± 0.0072 | 1.01 | 0.987 ± 0.017 | 0.995 ± 0.007 | 1.002 ± 0.0076 |
| CN(N=O)C(=O)N[C@@H]1[C@@H](O)[C@H](O)[C@@H](CO)O[C@@H]1O [Streptozocin] | 1 ± 0.014 | 1.03 ± 0.015 | 1.001 ± 0.0081 | 1.04 ± 0.01 | 0.9943 ± 0.0051 | 1 |
| COCC(=O)O[C@]1(CCN(C)CCCc2nc3ccccc3[nH]2)CCc2cc(F)ccc2[C@@H]1C(C)C [Mibefradil dihydrochloride] | 0.977 ± 0.011 | 0.0303 ± 0.012 | 1 ± 0.015 | 0.827 ± 0.24 | 0.9887 ± 0.0031 | 0.00844 ± 0.014 |
| CC(C)[C@H]1c2ccc(F)cc2CC[C@@]1(CCN(C)CCCc1nc2ccccc2[nH]1)OC(=O)C1CC1 | 0.9943 ± 0.0051 | -0.000718 ± 0.00075 | 1.013 ± 0.0058 | 1.08 ± 0.035 | 0.989 ± 0.0095 | -6.33e-05 ± 0.0017 |
| CCOc1ccc(Cc2cc([C@@H]3O[C@H](CO)[C@@H](O)[C@H](O)[C@H]3O)ccc2Cl)cc1 [Dapagliflozin] | 1.01 ± 0.016 | 1.02 ± 0.026 | 1.02 ± 0.015 | 1.04 ± 0.017 | 1.001 ± 0.0081 | 1 ± 0.011 |
| CNC(=O)[C@H]1O[C@@H](n2cnc3c(N)ncnc32)[C@H](O)[C@@H]1O [5'-N-Methyl carboxamidoadenosine] | 0.982 ± 0.02 | 0.972 ± 0.015 | 0.988 ± 0.013 | 0.961 ± 0.0028 | 0.9893 ± 0.0078 | 0.976 ± 0.0053 |
| O=C(O)/C(=C\c1c(C(=O)O)[nH]c2cc(Cl)cc(Cl)c12)c1ccccc1 | 1.02 ± 0.015 | 1.06 ± 0.017 | 1.017 ± 0.0058 | 1.08 ± 0.081 | 0.995 ± 0.002 | 1.013 ± 0.0058 |
| C/C=C1\NC(=O)[C@H]2CSSCC/C=C/[C@H](CC(=O)N[C@H](C(C)C)C(=O)N2)OC(=O)[C@H](C(C)C)NC1=O [Romidepsin (FK228, Depsipeptide)] | 0.00704 ± 0.0021 | 0.000455 ± 0.00053 | 0.00593 ± 0.0021 | 0.000393 ± 0.00068 | 0.00559 ± 0.0012 | 2.1e-05 ± 0.00023 |
| C/C=C1\NC(=O)[C@H]2CSSCC/C=C/[C@H](CC(=O)N[C@H](C(C)C)C(=O)N2)OC(=O)[C@H](C(C)C)NC1=O [Romidepsin] | 1.005 ± 0.0092 | 1.02 ± 0.011 | 1.007 ± 0.0058 | 1.02 ± 0.015 | 0.9903 ± 0.0045 | 0.979 ± 0.019 |
| C/C=C1\NC(=O)[C@H]2CSSCC/C=C/[C@H](CC(=O)N[C@H](C(C)C)C(=O)N2)OC(=O)[C@H](C(C)C)NC1=O [Depsipeptide] | 6.37e-05 ± 0.001 | 1.05 ± 0.02 | 0.00143 ± 0.00036 | 1.027 ± 0.0058 | 0.00028 ± 0.00044 | 1.01 |
| O=C(O)C1CCCNC1 (racemic) [(±)-Nipecotic acid] | 0.9947 ± 0.005 | 1.01 ± 0.014 | 1.02 ± 0.059 | 1.02 ± 0.021 | 1 ± 0.01 | 1.013 ± 0.0058 |
| CN(C)CCSSCCNC(=O)C1CCN(C(=O)CSc2ccc(Cl)cc2)CC1 | 1.01 ± 0.01 | 1.04 ± 0.015 | 1.027 ± 0.0058 | 1.05 ± 0.01 | 0.9967 ± 0.0035 | 0.9967 ± 0.0042 |
| N[C@@H](Cc1c[nH]cn1)C(=O)O [L-Histidine hydrochloride] | 1.017 ± 0.0058 | 0.996 ± 0.012 | 1 ± 0.014 | 1.02 ± 0.01 | 0.9973 ± 0.0038 | 0.9973 ± 0.0046 |
| O=C(O)c1ccnc(C(=O)O)c1 [2,4-Pyridinedicarboxylic Acid] | 1 ± 0.022 | 0.999 ± 0.045 | 0.996 ± 0.021 | 1.01 ± 0.024 | 0.996 ± 0.015 | 0.999 ± 0.015 |
| CN=c1nc(-c2ccccc2)n(-c2ccccc2)s1 | 1.003 ± 0.0058 | 1.04 ± 0.031 | 0.832 ± 0.33 | 1.02 ± 0.01 | 1.01 | 1.017 ± 0.0058 |
| O=C1Nc2ccc(I)cc2C1=Cc1cc(Br)c(O)c(Br)c1 | 1.047 ± 0.0058 | 1.113 ± 0.0058 | 1.04 ± 0.01 | 1.08 ± 0.021 | 1.02 ± 0.01 | 1.043 ± 0.0058 |
| Cc1nc(N=Nc2cc([N+](=O)[O-])ccc2Cl)c(COP(=O)(O)O)c(C=O)c1O [MRS 2211 sodium salt hydrate] | 1.003 ± 0.0061 | 1.023 ± 0.0058 | 0.9933 ± 0.0099 | 0.995 ± 0.036 | 1.01 ± 0.013 | 1.006 ± 0.0075 |
| Cc1c2oc3c(C)ccc(C(=O)N[C@@H]4C(=O)N[C@H](C(C)C)C(=O)N5CCC[C@H]5C(=O)N(C)CC(=O)N(C)[C@@H](C(C)C)C(=O)O[C@@H]4C)c3nc-2c(C(=O)N[C@@H]2C(=O)N[C@H](C(C)C)C(=O)N3CCC[C@H]3C(=O)N(C)CC(=O)N(C)[C@@H](C(C)C)C(=O)O[C@@H]2C)c(N)c1=O [Dactinomycin] | 0.0161 ± 0.0015 | 0.0688 ± 0.0039 | 0.0397 ± 0.0056 | 0.183 ± 0.016 | 0.0046 ± 0.00021 | 0.0187 ± 0.0011 |
| COc1cc2c(cc1OC)-c1c/c(=N\c3c(C)cc(C)cc3C)n(C)c(=O)n1CC2 [Trequinsin hydrochloride] | 1.03 ± 0.015 | 1.02 ± 0.022 | 0.908 ± 0.2 | 1.033 ± 0.0058 | 1.023 ± 0.0058 | 1.05 ± 0.035 |
| CC(Cc1ccccc1)Nc1ncnc2c1ncn2C1OC(CO)C(O)C1O (stereo not drawn) [R(-)-N6-(2-Phenylisopropyl)adenosine] | 0.998 ± 0.002 | 1.01 ± 0.018 | 0.9997 ± 0.0096 | 1.03 ± 0.031 | 1.013 ± 0.0058 | 1.02 ± 0.017 |
| CC(=O)NC(C(=O)O)C(C)(C)SN=O (configuration not stated) [S-Nitroso-N-acetylpenicillamine] | 0.998 ± 0.014 | 1 ± 0.026 | 1.01 ± 0.011 | 0.987 ± 0.023 | 0.9937 ± 0.0011 | 0.9943 ± 0.0055 |
